From PubChem
Shown are actives, neighbours in structure and some others; about 1.3% of the full set was active somewhere.
AMA1 RON2 block – inhibitors of Plasmodium falciparum AMA1-RON2 interaction; AID 720542; Potency, µM (highest dose often 58.2 µM), without a hit: at the highest dose activity change, negative = inhibition, hits mostly inhibitors; AlphaScreen AMA1-biotinylated RON2 peptide binding; actives 0.2% (n = 360,000);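 note: 0% = vehicle wells and -100% = peptide control; nearly all actives have a fitted effect of over 45% in size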
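AMA1 (3D7) with his tag at 25 nM final met compounds first, then biotinylated RON2 peptide at 25 nM; detection used donor plus acceptor beads, 10 µg/mL apiece, read by AlphaScreen after 30 min at room temperature.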
TbPYK inhibitor – T. brucei pyruvate kinase inhibition. Q57TT1. TbPYK enzyme, Kinase-Glo Plus ATP luminescence, 45 min. Potency, µM (series often up to 76.8 µM), for inactives: top-dose activity, negative = inhibition, most hits filed as inhibitors. actives 0.12% (n = 410,000). AID 624173; note: nearly all actives have a fitted effect of over 50% in size
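Quantitative HTS: titrated library compounds versus trypanosomal pyruvate kinase in TEA buffer (pH 7.2) containing KCl, MgCl2, BSA and Tween-20. Reactions were initiated with ADP, 130 uM final. Kinase-Glo Plus luminescence was read after 45 min at RT.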
RE007 growth inh – less growth of the S. pombe RE007 Vpr strain | S. pombe RE007 Vpr strain, BacTiter-Glo ATP luminescence, 24 h | Potency, µM (top dose mostly 92.2 µM), without a hit: at the top dose activity change, negative = less growth, most hits filed as inhibitors | actives 0.21% (n = 360,000) | AID 651644; active = well fitted falling curve with a large enough effect; inconclusive = small, poorly fitted or top-dose-only effect; inactive = no such curve, though single readings can be large or run the other way; note: nearly all actives have a fitted effect of over 50% in size
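Fission yeast strain RE007, carrying one chromosomally integrated HIV-1 vpr copy, was seeded at OD 0.01 in PMG+AL medium with 23 nL pinned compound. After 24 h at 30 °C and 99% humidity, viability was read by BacTiter-Glo luminescence.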
Vaccinia mCherry – inhibitors of vaccinia virus infection (mCherry reporter signal); AID 720579; actives 0.63% (n = 310,000); Potency, µM (doses to about 36.5 µM), without a hit: at the highest dose activity change, negative = inhibition, usual class: inhibitors; Vaccinia virus mCherry reporter infection, fluorescence; calls by dose curve; tested in A549 cells; note: nearly all actives have a fitted effect of over 35% in size
LmPK inhibitor – LmPK (Leishmania mexicana) enzyme inhibition. Q27686. purified LmPK, Kinase-Glo ATP luminescence, 1 h. Potency, µM (titrated, usually from 57.5 µM), for the others: at the highest dose activity change, negative = inhibition, actives largely listed as inhibitors. actives 0.37% (n = 290,000). AID 1721
Target sequence (Q27686 whole entry, looked up): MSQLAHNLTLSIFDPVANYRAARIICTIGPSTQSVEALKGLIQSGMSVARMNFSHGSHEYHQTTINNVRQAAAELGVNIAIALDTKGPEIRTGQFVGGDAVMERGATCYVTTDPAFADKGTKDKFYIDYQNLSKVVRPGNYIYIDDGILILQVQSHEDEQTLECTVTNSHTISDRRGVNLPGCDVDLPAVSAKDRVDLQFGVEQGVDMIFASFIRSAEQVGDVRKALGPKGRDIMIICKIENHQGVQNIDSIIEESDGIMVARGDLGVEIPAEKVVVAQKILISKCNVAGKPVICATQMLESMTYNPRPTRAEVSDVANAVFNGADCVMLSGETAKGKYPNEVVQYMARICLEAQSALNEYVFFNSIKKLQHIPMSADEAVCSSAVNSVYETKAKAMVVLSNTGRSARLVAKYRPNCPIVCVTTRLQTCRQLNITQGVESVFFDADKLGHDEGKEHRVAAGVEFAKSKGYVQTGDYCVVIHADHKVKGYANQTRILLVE
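Kinase-Glo luminescence read after 1 h RT reaction of 0.1 nM LmPK with 0.5 mM PEP and 0.1 mM ADP. Activity scaled between uninhibited and enzyme-free controls.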
Vaccinia Venus – vaccinia inhibition (Venus reporter) | Vaccinia virus Venus reporter expression, fluorescence | Potency, µM (doses to about 36.5 µM), for the others: top-dose activity change, negative = inhibition, usual class: inhibitors | actives 0.46% (n = 330,000) | AID 720580; calls by dose curve; tested in A549 cells; note: nearly all actives have a fitted effect of over 30% in size
Starred values were filed as active, the others as inactive; [ ] = remark or other dose. Unless noted, calls come from the whole dose curve; as a rule, active = well fitted curve in the direction sought with a large enough effect; inconclusive = small, poorly fitted or top-dose-only effect, or another doubt; inactive = no such curve, though single readings can be large; an effect the other way counts as inactive or inconclusive. Unless noted, % is set by controls: 0 for no effect and ±100 for the full control effect; potency is the fitted concentration of half-maximal effect.

For COc1ccccc1N1CCN(C(c2ccccc2)c2nnnn2Cc2ccccc2)CC1 (centres undefined) the results were Vaccinia mCherry -17% and Vaccinia Venus -19%.
For CN(C)c1ccc(N=Nc2ccccc2C(=O)OCC(=O)N2CCCCCC2)cc1 the results were AMA1 RON2 block 18µM*, TbPYK inhibitor 1%, RE007 growth inh -5%, Vaccinia mCherry -18%, LmPK inhibitor 1% and Vaccinia Venus -3%.
Screening Cc1cc(N/N=C/c2ccccc2Cl)nc(NCc2ccccc2)n1 returned AMA1 RON2 block -21%, TbPYK inhibitor 0%, RE007 growth inh 2%, Vaccinia mCherry 13µM*, LmPK inhibitor -7% and Vaccinia Venus inconclusive.
For COc1ccc(/C=C/C(=O)C(C)(C)C)cc1OC the results were AMA1 RON2 block -4%, TbPYK inhibitor 6%, RE007 growth inh -8%, Vaccinia mCherry -16%, LmPK inhibitor 2% and Vaccinia Venus -17%.
Screening Cc1ccc(S(=O)(=O)N2CCN(c3nc(-c4cncs4)nc4ccccc34)CC2)cc1 returned Vaccinia mCherry -15% and Vaccinia Venus -12%.
NC(Cc1ccc(C(F)(F)F)cc1)c1csc(NC(=O)Nc2ccccc2Cc2ccccc2)n1 (centres undefined) was read as AMA1 RON2 block 71%, TbPYK inhibitor -4%, RE007 growth inh 35%, Vaccinia mCherry 11µM* and Vaccinia Venus 13µM*.
For Cc1nc(C(=O)N(Cc2cc3ccc(F)cc3nc2N2CCC(O)CC2)CC2CCCO2)cs1 (centres undefined) the results were Vaccinia mCherry -12% and Vaccinia Venus -6%.
For CC(=O)c1ccccc1-c1ccc2c(c1)CC(CNC(=O)Cc1c[nH]c3ccccc13)O2 (centres undefined) the results were Vaccinia mCherry -20% and Vaccinia Venus -8%.
`Nc1cc(C(=O)O)c(N)c2c1C(=O)c1ccccc1C2=O` gave AMA1 RON2 block 18µM*, TbPYK inhibitor inconclusive, RE007 growth inh inconclusive, Vaccinia mCherry inconclusive, LmPK inhibitor 25µM* and Vaccinia Venus -16%.
`O=C(O)c1ccc2c(c1)C(=O)/C(=C/c1ccccc1)C2=O` gave AMA1 RON2 block 0%, TbPYK inhibitor 35µM*, RE007 growth inh 3%, Vaccinia mCherry 46%, LmPK inhibitor 0% and Vaccinia Venus 73%.
`CC(C)CCCCCCCCCCCCC(=O)NCC(=O)NC1C(O)C(O)C(Nc2ncnc3nc[nH]c23)OC1C(O)CO` (centres undefined) gave AMA1 RON2 block -3%, TbPYK inhibitor -13%, RE007 growth inh inconclusive, Vaccinia mCherry 40µM* and Vaccinia Venus 11µM*.
For O=C(Nc1cccc(Cl)c1)c1c(NC(=O)C(F)(F)F)sc2c1CCCC2 the results were TbPYK inhibitor -3%, Vaccinia mCherry 13µM* and Vaccinia Venus inconclusive.
O=C(Nc1ccc(Cl)cn1)c1ccccc1F was read as AMA1 RON2 block 4%, TbPYK inhibitor -7%, RE007 growth inh -8% and LmPK inhibitor 22µM*.
Screening CN(C)c1ccc(C=O)c(O)c1 returned Vaccinia mCherry -13% and Vaccinia Venus -9%.
`C#CCN(C[C@@H]1[C@@H](OC(=O)NC2CC2)[C@@H](OC(=O)NC2CC2)CN(C(=O)OC(C)C)N1C(=O)OC(C)C)S(=O)(=O)c1ccc(C)cc1` gave AMA1 RON2 block 2%, TbPYK inhibitor -4%, RE007 growth inh -3%, Vaccinia mCherry -9% and Vaccinia Venus -25%.
C=C1C(=O)[C@]23C[C@H]1CCC2[C@@]1(C)C(C[C@@H]3O)[C@](C)(C(=O)OC)CC[C@@H]1O (some centres undefined) was read as AMA1 RON2 block 23%, TbPYK inhibitor -14%, RE007 growth inh inconclusive, Vaccinia mCherry 8.9µM* and Vaccinia Venus inconclusive.
NC(=O)c1ccccc1N/C=C/C(=O)c1ccccc1 was read as AMA1 RON2 block -8%, RE007 growth inh -4%[3.69 µM] and LmPK inhibitor 7.9µM*.
`COC(=O)/C(=C\c1ccc(O)cc1)c1nc2ccccc2[nH]1` gave AMA1 RON2 block 15%, TbPYK inhibitor 10%, RE007 growth inh -1%, Vaccinia mCherry -15%, LmPK inhibitor 0% and Vaccinia Venus -16%.
Screening CN(CC1COCCO1)C(=O)c1cnn(-c2nccc(-c3ccccc3C(F)(F)F)n2)c1C1CC1 (centres undefined) returned Vaccinia mCherry -13% and Vaccinia Venus 1%.
Cn1cccc1/C=N/N1CCN(Cc2ccccc2)CC1 was read as AMA1 RON2 block -17%, TbPYK inhibitor inconclusive, RE007 growth inh -3% and LmPK inhibitor -2%.
Cc1cccc(C(=O)OCC(=O)N2CCCC2=O)c1O was read as AMA1 RON2 block 10%, TbPYK inhibitor -6%, RE007 growth inh 2µM*, Vaccinia mCherry -12% and Vaccinia Venus -4%.
Screening c1ccc(OCc2nc3ccccc3[nH]2)cc1 returned AMA1 RON2 block -9%, TbPYK inhibitor 0%, RE007 growth inh -4% and LmPK inhibitor 11µM*.
Screening CC(C)=CNNC(=O)c1ccc(O)cc1 returned Vaccinia mCherry -3% and Vaccinia Venus -14%.
Screening COc1ccc(-c2nn3c(-c4ccco4)nnc3s2)cc1OC returned AMA1 RON2 block -15%, TbPYK inhibitor -3%, RE007 growth inh -12%, Vaccinia mCherry inconclusive, LmPK inhibitor 0% and Vaccinia Venus inconclusive.
For CCN(CC)c1ccc(NC(=O)CN(C)Cc2cccs2)cc1 the results were AMA1 RON2 block 13µM*, TbPYK inhibitor -12%, RE007 growth inh -12%, Vaccinia mCherry inconclusive, LmPK inhibitor -5% and Vaccinia Venus -13%.
